NS1 function inh: inhibitors of influenza NS1 protein function. Potency, µM (highest dose often 46.1 µM). 0.4% of 270,000 active. AID 2326; calls by dose curve; note: actives are rising curves; nearly all actives have a fitted effect of over 50% in size
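OD600 was taken as the measure of yeast growth restored by compound in an NS1-expressing S. cerevisiae strain. Cells had been washed out of glucose medium and diluted 1:100 into galactose -URA medium, pH 6.0.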
AMA1-RON2 inh: inhibitors of Plasmodium falciparum AMA1-RON2 interaction; AlphaScreen AMA1-biotinylated RON2 peptide binding; Potency, µM (highest dose often 58.2 µM), hits mostly inhibitors; 0.2% of 360,000 active; AID 720542; note: nearly all actives have a fitted effect of over 45% in size
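AMA1 (3D7) with his tag at 25 nM final met compounds first, then biotinylated RON2 peptide at 25 nM; detection used donor plus acceptor beads, 10 µg/mL apiece, read by AlphaScreen after 30 min at room temperature.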
Pf growth 48h: P. falciparum growth inhibition at 48 hours (one generation); 5.9% of 310,000 active; Potency, µM (doses to about 28.7 µM), most hits filed as inhibitors; P. falciparum luciferase growth in erythrocytes, 48 h
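Growth was read as firefly luciferase luminescence after a 48 h, 37 C, 5% CO2 exposure of compounds to reporter-bearing P. falciparum cultures (0.1% parasitemia, 2% hematocrit final) in Albumax-supplemented RPMI 1640.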
HCV inhibitor: HCV inhibition; Huh7.5.1 HCVcc-Cre infection, luciferase reporter, 44 h; Potency, µM (titrated, usually from 41.8 µM), actives largely listed as inhibitors; 3.4% of 340,000 active
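Infectious HCV cell culture screen: compound-treated cells (1,000/well, pre-plated 4 h) are infected with HCVcc-Cre at roughly 0.5 moi and grown 44 h. Infection is quantified by luciferase signal after 15 min substrate incubation at room temperature.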
SARS PLP yeast: SARS-CoV PLP inhibition in yeast; S. cerevisiae expressing SARS-CoV PLpro, growth rescue; Potency, µM (titrated, usually from 32.9 µM), actives largely listed as activators; 0.19% of 330,000 active; calls by dose curve; note: nearly all actives have a fitted effect of over 55% in size
Pf growth 96h: P. falciparum growth inhibition at 96 hours. P. falciparum luciferase reporter growth, 96 h. 6.9% of 320,000 active. Potency, µM (titrated, usually from 28.7 µM), usual class: inhibitors
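Delayed-death screen, second-generation endpoint: infected erythrocytes, 2% hematocrit, 0.05% parasitemia final; 96 hours at 37 C, 5% CO2; luciferase detection reagent; luminescence decrease equals reduced growth.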
Numbers stand for hits; . = inactive; ? = inconclusive; / = not tested or not shown; ! = repeats disagree; [ ] = another dose, or the depositor's remark. This is a sample that favours compounds with a hit; in the whole collection about 12% have one here. Unless noted, calls come from the whole dose curve; as a rule, active = well fitted curve in the direction sought with a large enough effect; inconclusive = small, poorly fitted or top-dose-only effect, or another doubt; inactive = no such curve, though single readings can be large; an effect the other way counts as inactive or inconclusive.

SMILES	NS1 function inh	AMA1-RON2 inh	Pf growth 48h	HCV inhibitor	SARS PLP yeast	Pf growth 96h
COc1cc(NC(=O)c2cc(OC)c(OC)c(OC)c2)c2ncccc2c1	/	.	/	10µM	/	/
C/C(=N\NC(=O)NC1CCCCC1)c1ccc(Cl)s1	.	.	?	3.16µM	.	?
Cc1cc(OCC(=O)OCC(=O)NCc2ccco2)ccc1Cl	/	.	?	.	.	.
O=C(O)c1ccc2c(c1)C(=O)N([C@@H](Cc1ccc(O)cc1)C(=O)O)C2=O	/	/	.	/	.	.
Cc1nc2c(C(=O)Nc3ccc(N4CCCC(O)C4)cc3)snc2c(=O)[nH]1 (stereo unspecified)	.	.	1.65µM	.	.	?
C#CCOCCOCCOCCNc1nc(N2CCN(C(=O)CCCCCCCCCCNC(=O)[C@H]([C@@H](C)CC)n3cc(CCCCCN)nn3)CC2)nc(N2CCN(C(=O)CCCCCCCCCCNC(=O)[C@@H]([C@H](C)O)n3cc(C)nn3)CC2)n1	/	.	0.47µM	.	.	0.37µM
COc1ccc(C(=O)N2CCc3cc4c(cc3C2C)OCCCO4)cc1 (stereo unspecified)	.	.	?	1.6µM	.	13µM
COC(=O)c1[nH]c2c(c1C)C(=O)CC(c1ccccc1)C2 (stereo unspecified)	.	.	?	?	?	.
CN(C)CCNc1c2c(nc3nnnn13)CCCC2	/	.	.	.	.	?
COc1ccc(-c2[nH]ncc2CNCCCSC)cc1F	.	.	.	.	.	5.22µM
CC(C)CC(=O)Nc1cc([N+](=O)[O-])ccc1Cl	.	.	.	.	?	.
Cc1ccc(C)c(N2CCN(C(=O)CCCn3c(=S)[nH]c4cc5c(cc4c3=O)OCO5)CC2)c1	.	.	11.7µM	?	.	?
Cc1ccc(-c2csc3ncnc(Sc4nnc(CN5CCCCCC5=O)o4)c23)cc1	.	.	11.7µM	?	.	14.7µM
C#CCOCCOCCOCCNc1nc(N2CCN(C(=O)CCCCCCCCCCNC(=O)[C@@H]([C@H](C)O)n3cc(C)nn3)CC2)nc(N2CCN(C(=O)CCCCCCCCCCNC(=O)[C@@H]([C@H](C)O)n3cc(C)nn3)CC2)n1	/	.	0.1µM	.	.	0.074µM
O=C(c1ccco1)N1CCN(Cc2cc(=O)c(OCc3ccccc3F)co2)CC1	/	.	?	.	.	?
Cc1cc([N+](=O)[O-])ccc1NC(=O)CCC(=O)N1CCCCCC1	.	.	.	.	.	.
CN(C)c1ccc(C(C[N+](=O)[O-])c2c(N)n(C)c(=O)n(C)c2=O)c(F)c1C#N (stereo unspecified)	.	.	.	.	.	.
O=C(c1ccc(S(=O)(=O)Cc2ccccc2Cl)c([N+](=O)[O-])c1)N1CCN(c2ccccn2)CC1	/	.	?	?	.	13µM
COc1ccc(OC)c(Nc2nc(NCc3ccco3)nc(N)c2[N+](=O)[O-])c1	.	.	?	.	.	?
COc1ccc(C(=O)C2CCCN(Cc3ccc(C)s3)C2)c(OC)c1 (stereo unspecified)	.	?	.	?	.	.
CCCN(CC(=O)Nc1ccccc1C)C(=O)c1ccc(N2CCCC(C)C2)c([N+](=O)[O-])c1 (stereo unspecified)	/	.	/	.	/	/
CCOC(=O)c1ccc2nc(C)c3c(c2c1)OC(C)C3 (stereo unspecified)	.	.	?	10µM	.	.
COc1cccc(NC(=O)CN(C)C(=O)C2CCN(C(=O)c3ccccc3C)CC2)c1	/	.	.	.	.	?
Cc1nc(-c2ccc(NC(=O)c3ccccc3C)cc2)cs1	.	.	.	?	.	.[5.75 µM]
N#Cc1ccccc1S(=O)(=O)N1CCN(C(=O)c2cn(-c3ccccc3)nc2-c2cccnc2)CC1	/	.	?	.	.	?
SMILES	NS1 function inh	AMA1-RON2 inh	Pf growth 48h	HCV inhibitor	SARS PLP yeast	Pf growth 96h
CC(=O)c1ccc(OCCCC(=O)N2CCN(S(=O)(=O)c3ccc(C(C)C)cc3)CC2)cc1	/	.	9.28µM	10µM	.	5.22µM
Cc1cc2oc(=O)cc(CN3CCCCC3)c2cc1C(C)C	.	.	7.4µM	?	.	.
O=C(CN1CCN(c2ccccc2O)CC1)Nc1cc([N+](=O)[O-])ccc1Cl	.	.	9.28µM	.	.	?
COc1cc(/C=N/Nc2ncc(C(F)(F)F)cc2Cl)cc(OC)c1OC	.	.	4.7µM	?	.	?
Cn1c(=O)c2c(nc(CN3CCN(C(=O)c4ccco4)CC3)n2Cc2ccccc2F)n(C)c1=O	.	.	/	.	.	1.5µM
CCN(CC)C(=O)[C@H]1CC(CC(=O)NCC23CC4CC(CC(C4)C2)C3)C(=O)N2CCc3c([nH]c4ccc(OC)cc34)[C@]12C (stereo partly specified)	/	.	/	?	.	/
Cn1c(CNC(=O)c2ccco2)nnc1SCC(=O)Nc1ccccc1Cl	/	.	.	.	.	?
O=C(Nc1ccc(N=Nc2ccccc2)c(NC(=O)C2CCCO2)c1)C1CCCO1 (stereo unspecified)	.	?	.	2µM	.	?
CCC(=O)O[C@@H]1[C@H](C)O[C@H](O[C@H]2[C@@H](N(C)C)[C@H](O)[C@@H](O[C@@H]3[C@@H](CC=O)C[C@@H](C)[C@@H](O)/C=C\C=C/C[C@@H](C)OC(=O)C[C@@H](OC(=O)CC)[C@H]3OC)O[C@H]2C)C[C@]1(C)O	/	/	?	/	/	1.28µM
CC(=O)c1c[nH]c(C(=O)NC2CCCCCC2)c1	.	.	.	.	.	?
Clc1ccc(-c2noc(COc3ccccc3)n2)cc1	.	.	.	.	.	.
CCc1ccc(/C=C2\Oc3ccc(C(=O)OC)cc3C2=O)cc1	.	.	?	.	.	.
CCN(CC)S(=O)(=O)c1ccc(N2CCCC2)c(C(=O)OCC(=O)Nc2cc(C)on2)c1	.	.	.	.	.	?
Cc1ncc(CO)c(/C=N/NC(=S)Nc2cccc(Cl)c2)c1O	.	.	?	?	.	?
O=C(NCc1ccc2c(c1)OCO2)C1CCN(c2nccc(C(F)(F)F)n2)CC1	.	.	.	.	.	.
O=C(CN1C(=O)NC2(CCCC2)C1=O)N1CCN(S(=O)(=O)c2ccccc2[N+](=O)[O-])CC1	/	.	.	.	/	.
CN(C)CCCN1c2ccccc2C(C)(C)c2ccccc21	.	/	?	/	/	17µM
CC(C)[C@H](NC(=O)N1CC(=O)Nc2ccccc21)C(=O)N1CCC[C@H]1C(=O)O	.	.	.	.	.	.
Nc1ccc2nc(Cc3ccccc3)[nH]c2c1	.	.	9.3µM	?	.	10µM
COc1ccc(C(=O)c2oc3ccccc3c2NC(C)=O)cc1	.	.	.	6.31µM	.	?
COC(=O)c1ccc(NC(=O)C(=O)N2CCN(C(=S)Nc3ccccc3OC)CC2)cc1	.	.[11.6 µM]	.	.	.	?
Cc1cc(C(=O)COc2cccc([N+](=O)[O-])c2)c(C)n1C1CC1	/	.	.	11µM	.	.
Cc1oc2c(c1C(=O)N1CCC(C)CC1)C(=O)c1ccccc1C2=O	.	.	0.233µM	?	.	0.0928µM
O=C(c1ccc([N+](=O)[O-])cc1)N1CCN(Cc2ccccc2)CC1	.	.[2.32 µM]	.	.	.	.
CN1CCN(CCCN2c3ccccc3Sc3ccc(S(=O)(=O)N(C)C)cc32)CC1	/	.	13µM	?	/	3.6µM
CCCCCc1cc(=O)oc2c(C(CCN3CCCC(C)C3)c3cc(OC)c(OC)c(OC)c3)c(OC)cc(OC)c12 (stereo unspecified)	.	.	2.62µM	.[8.37 µM]	.	0.37µM
CC1(C)Oc2ccc3ccc(=O)oc3c2/C(=C/N)C1=O	.	.	.	.	.	.

Bioassay records: PubChem, National Center for Advancing Translational Sciences (NCATS)
